This is a sample that favours compounds with a hit; in the whole collection about 4% have one here.
TRHR enhancer – qHTS for Small Molecule Agonists and Allosteric Enhancers of Human TRH Receptor: Primary Screen for Enhancers | TRHR cells, fluo-8 calcium fluorescence, EC20 TRH enhancement | enhancement, % at 2 µM | hit rate 0.66% among 360,000 | AID 493056, 2011; in the data active = enhancement above about 30%; note: 0% is about no effect
Target sequence (P34981 whole entry, looked up): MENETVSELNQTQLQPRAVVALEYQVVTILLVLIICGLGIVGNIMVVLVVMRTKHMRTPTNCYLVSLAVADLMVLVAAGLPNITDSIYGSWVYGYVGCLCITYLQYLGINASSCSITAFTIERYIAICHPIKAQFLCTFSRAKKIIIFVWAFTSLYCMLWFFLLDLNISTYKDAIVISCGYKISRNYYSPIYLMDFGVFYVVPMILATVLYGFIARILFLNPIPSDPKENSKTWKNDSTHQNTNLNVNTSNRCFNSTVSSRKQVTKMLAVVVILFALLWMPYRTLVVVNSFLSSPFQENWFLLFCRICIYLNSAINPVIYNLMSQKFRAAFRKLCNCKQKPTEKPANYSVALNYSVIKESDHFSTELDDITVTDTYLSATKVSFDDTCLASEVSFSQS
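Enhancer read-out: after compound pinning and an initial kinetic agonist-mode read, an EC20 of TRH (10 nM final) was injected and fluo-8 calcium signal (Ex 480/Em 530) followed at 1 s/cycle for 100 cycles in TRHR-expressing cells.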
D1 potentiator – Potentiators of Human D1 Dopamine Receptor: qHTS | D(1A) dopamine receptor (Homo sapiens), P21728 | HEK293 TREx D1 cells, calcium flux, dopamine EC20 potentiation | potentiation, % at 10 µM | hit rate 0.036% among 360,000; in the data active = potentiation above about 30%; note: 0% is about no effect
D1 agonist – Allosteric Agonists of the Human D1 Dopamine Receptor: qHTS. D(1A) dopamine receptor (Homo sapiens), P21728. HEK293 T-REx D1 cells, calcium flux, agonist mode. activation, % at 2 µM. hit rate 1% among 360,000. AID 504660, 2011; note: 0% is about no effect
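Agonism was scored from calcium flux recorded over 180 s (1 read/s) after pintool compound addition, following a 10-cycle baseline. Cells were inducible force-coupled HEK293 TREx D1, plated overnight at 30 C and loaded with no-wash calcium dye.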
D1 antag – Antagonist of Human D 1 Dopamine Receptor: qHTS; D(1A) dopamine receptor (Homo sapiens), P21728; HEK293 TREx D1 cells, calcium flux, dopamine EC80; active compounds read low; activity change, negative = inhibition, % at 10 µM; hit rate 3.2% among 360,000; AID 504652, 2011; in the data active = activity change below about -30%; note: % is set by controls: 0 for no effect and ±100 for the full control effect
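Kinetic fluorescence of a calcium dye serves as the read-out. D1-expressing Hek293 Trex cells, induced overnight at 30 C, are exposed to compound for 180 s before an EC80 dopamine addition, then read 180 s further.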
TRHR ag – qHTS for Small Molecule Agonists and Allosteric Enhancers of Human TRH Receptor: Primary Screen for Agonists | TRHR cells, calcium flux fluo-8, FDSS agonist mode | activation, % at 2 µM | hit rate 0.18% among 360,000; note: 0% is about no effect
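Steps: seed TRHR cells overnight; add fluo-8 no-wash Ca dye, RT 30 min–1.5 h; record 10 s baseline; pin-transfer compounds; monitor fluorescence 1 cycle/s for the agonist window. Calcium increases flag candidate agonists.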
GRP78 ERSR act – qHTS for Inducers of the Endoplasmic Reticulum Stress Response (ERSR) in Human Glioma: qHTS. U87-MG GRP78 promoter luciferase reporter, 16 h. Potency, µM, without a hit: top-dose activation, actives largely listed as activators. hit rate 0.02% among 420,000; active = well fitted activation curve with a large enough effect; note: potency is the fitted concentration of half-maximal effect; series mostly up to about 76 µM; % of control where 0% means no effect; nearly all actives have a fitted effect of over 35% in size
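Stably transfected U87-MG human glioma cells carrying a GRP78-based luminescent sensor were seeded at 1000 cells/well, pin-dosed with compounds and incubated 16 h. Luciferase reagent was then added, and end-point luminescence was read after 10 min at room temperature.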
* marks the source's active call; other numbers are inactive results; · = no result shown. Cut-off read from the data, not from the text of the source, unless noted: active = activation above about 30%; inactive = the rest.

SMILES | TRHR enhancer | D1 potentiator | D1 agonist | D1 antag | TRHR ag | GRP78 ERSR act
CCOC(=O)Cc1csc(NC(=O)CN(C)S(=O)(=O)c2cccc3cccnc23)n1 | -1 | · | 5 | -46* | 0 | -6%
O=C(O)/C=C/c1cccnc1 | -1 | -4 | 1 | -80* | 1 | -5%
COc1ccc(C2(CNC(=O)c3ccc(OC)c([N+](=O)[O-])c3)CCOCC2)cc1OC | 0 | -14 | 0 | 1 | 0 | -3%
CC(C)(O)C#Cc1ccc(C(=O)N2CCN(c3ccccc3)CC2)cc1 | 34* | -1 | 3 | -25 | 1 | -3%
Cc1ccccc1-c1nn2c(=O)cc(CN3CCN(C(=O)/C=C/c4ccccc4)CC3)nc2s1 | -1 | -6 | -1 | -32* | -1 | 3%
N/C(=N\OC(=O)c1ccncc1)c1cccc([N+](=O)[O-])c1 | 32* | -2 | 1 | 3 | -1 | 1%
CCO[C@H]1OC(C(N)=O)=C[C@@H](C)[C@@H]1CCCO | 33* | -2 | -5 | -15 | 1 | -4%
C[C@H]1CN([C@@H](C)CO)C(=O)c2cc(Br)cnc2O[C@@H]1CN(C)C(=O)c1ccncc1 | · | · | · | · | · | -6%
CCC1CN(CCNC(=O)c2ccnc(Cl)c2)Cc2cc(OC)ccc2O1 (stereo not given) | · | · | · | · | · | -4%
CC(/C=N/NC(=O)c1ccncc1)=C\c1ccccc1 | -3 | -2 | 3 | -10 | 2 | 8%
CCOc1ccc(CNC(=O)C2CCN(C(=O)c3ccc(-n4ccc5ccccc54)s3)CC2)cc1 | 7 | -5 | 11 | -6 | 2 | -5%
O=C(Cc1ccccc1F)Nc1ccc(S(=O)(=O)Nc2ncccn2)cc1 | -1 | -6 | 1 | 6 | 1 | -5%
COc1ccc(/C=C(/CC(=O)Nc2ccccc2)c2nc3ccccc3s2)cc1 | 2 | 1 | 4 | 2 | 1 | 3%
CCCCN(CCCNc1ncnc2nc[nH]c12)c1ccccc1 | -4 | -6 | 8 | -14 | 0 | -4%
N#Cc1nc(Cc2cccc3ccccc23)oc1NCCCN1CCOCC1 | 16 | -11 | 8 | -42* | 0 | -3%
O=C(Nc1nccs1)c1ccc(CSc2nnnn2-c2ccccc2)cc1 | 2 | 1 | 9 | -34* | -1 | 6%
CSc1cccc(NC(=S)NCCCN2CCN(c3ccc(F)cc3)CC2)c1 | -8 | -5 | 11 | -76* | 1 | -1%
Cc1cnc(-n2ncc(C(=O)NCC3COCCO3)c2C2CC2)nc1-c1cccs1 (stereo not given) | · | · | · | · | · | 1%
C=CCn1c(SCC(=O)N2CCCCCC2)nc2ccccc2c1=O | 7 | -4 | 1 | -32* | 0 | 3%
Cc1ccc(NC(=O)COC(=O)C2CCC2)cc1S(=O)(=O)N1CCCCC1 | -3 | -8 | 4 | -32* | 0 | -4%
COC(=O)c1cc(CNC(=O)c2ccncc2)cc(NC(=O)c2ccccc2Cl)c1 | · | · | · | · | · | -3%
CSc1ccc(NC(=O)NCCCN2CCC(Cc3ccccc3)CC2)cc1 | 16 | 7 | 196* | -13 | 0 | -3%
COc1cccc(CN2C(=O)NC(C)(C3CCN(Cc4cc(F)cc(F)c4)CC3)C2=O)c1OC (stereo not given) | · | · | · | · | · | -4%
CC(C)CC1(C)N=C(c2ccccc2)C(=S)N1 (stereo not given) | -4 | -9 | 2 | -40* | 0 | 4%
O=c1c2cc(Br)ccc2nc(-c2ccc(Cl)cc2)n1O | 12 | -6 | 107* | 4 | -1 | -1%
SMILES | TRHR enhancer | D1 potentiator | D1 agonist | D1 antag | TRHR ag | GRP78 ERSR act
Cc1ccc(N(C)C(=O)c2cnc(N3CCOCC3)c3ccccc23)cc1C | 4 | -1 | 0 | -37* | 0 | -2%
N#C/C(=C\c1ccc[nH]1)C(=O)Nc1ccccc1Cl | 11 | -4 | 5 | 0 | 2 | -4%
CCOC(=O)c1c(NC(=O)COc2cccc(C)c2C)sc2c1CCCCC2 | 9 | 4 | 1 | -44* | -2 | 0%
COCCNC(=O)c1cnn2c1NC(c1ccco1)CC2C(F)(F)F (stereo not given) | 4 | -2 | -1 | -3 | 0 | -7%
COc1ccc(/C=C2\C(=O)NC(=S)N2C(=O)c2ccc(F)cc2)cc1 | -1 | -6 | 112* | 11 | 24 | -3%
COc1cc(OC)c(NS(=O)(=O)c2c(C(=O)N3CCCCC3)c(C)n(C)c2C)cc1Cl | 0 | 9 | 1 | 12 | -1 | -4%
O=C(O)c1ccc(/C=C2/SC(=S)N(Cc3ccccc3)C2=O)cc1 | 4 | 30* | 2 | 2 | 0 | -4%
O=[N+]([O-])c1ccc(N2N=C(c3ccccc3)CC2c2ccccc2O)cc1 (stereo not given) | 13 | -9 | 63* | 2 | 24 | ·
CN(C)c1cc2c(cc1NC(=O)c1ccc(F)cc1)n(C)c(=O)n2C | -3 | 1 | 4 | 2 | 0 | -1%
N#Cc1ccccc1Oc1ccccc1C=O | 1 | -2 | -1 | · | 2 | -2%
CCCCc1ccc(S(=O)(=O)NCCc2ccncc2)cc1 | -8 | -5 | 9 | -45* | -1 | -6%
Cc1ccc(S(=O)(=O)N2CCCCC2)cc1NC(=O)C1CCN(C(=O)OC(C)(C)C)CC1 | · | · | · | · | · | -7%
O=C(c1cccc(S(=O)(=O)NCCOc2ccccc2)c1)N1CCN(c2ncccn2)CC1 | -3 | 1 | 6 | -12 | 0 | -2%
CCN1CCN(c2ccc(S(=O)(=O)N3CCCCC3)cc2NC(=O)COc2ccccc2)CC1 | 4 | -8 | 0 | -4 | 0 | -3%
